The full list was thinned out, with hits kept by preference.
Bead autofluor = compound fluorescence in toxin protease inhibitor counterscreen | compound autofluorescence counterscreen, microsphere flow cytometry; active compounds read high | fluorescence intensity (test concentration not listed) | 360,000 tested, 3.1% active | AID 624483; in the data active = fluorescence intensity above about 16000; inconclusive = no clear call, values can overlap the other calls
Anthrax LF prot = anthrax lethal factor protease inhibition; P15917; AID 588501; inhibition, % at 10 µM; 360,000 tested, 0.12% active; multiplex microsphere protease cleavage assay, LF
BoNT-A LC inh2 = blocks Botulinum neurotoxin A light chain protease | inhibition, % at 10 µM | multiplex microsphere protease substrate cleavage, flow cytometry | AID 588499 | 360,000 tested, 0.17% active
TcdB inh = inhibitors of Clostridioides difficile toxin B glycohydrolase. P18177. TcdB glycohydrolase enzymatic assay, plate reader. inhibition, % at 9.99 µM. 350,000 tested, 0.24% active. AID 652162; in the data active = inhibition above about 10%
BoNT-F LC inh = inhibitors of Botulinum neurotoxin F light chain protease; Multiplex microsphere protease cleavage assay, flow cytometry; inhibition, % at 10 µM; 360,000 tested, 0.22% active; in the data active = inhibition above about 35%, passing the limit was not always enough; inconclusive = no clear call, values can overlap the other calls
A number is an active result; i = inactive; ? = inconclusive; nt = no result shown. Cut-off read from the data, not from the text of the source, unless noted: active = inhibition above about 30%; inconclusive = no clear call, values can overlap the other calls; inactive = below that.

SMILES | Bead autofluor | Anthrax LF prot | BoNT-A LC inh2 | TcdB inh | BoNT-F LC inh
CCCCN(CC)S(=O)(=O)N1CCC(C(=O)NCCCN2CCOCC2)CC1 | i | i | i | i | i
C[C@H](O)C#Cc1ccc2c(c1)O[C@@H](CN(C)C(=O)C1CCC1)[C@H](C)CN([C@H](C)CO)S2(=O)=O | nt | nt | nt | i | nt
O=C1Nc2ccccc2/C1=C\c1cccn1-c1ccc(OC(F)(F)F)cc1 | 24253 | i | i | nt | i
C[C@H]1CN([C@@H](C)CO)C(=O)c2cc(NC(=O)CCCCCC(=O)Nc3ccccc3N)ccc2O[C@H]1CN(C)CC1CCCCC1 | nt | nt | nt | i | nt
CCN(CC)c1ccc(C=Nc2ccc(N(C)C)cc2)c(O)c1 | i | i | i | nt | i
CCn1c(Cc2ccccc2)nnc1SCC(=O)Nc1ccc(N)cc1 | i | i | i | nt | i
CCOC(=O)c1cc(C#N)c(NCc2ccccc2)nc1C | i | i | i | nt | i
CCCOc1ccc(C(=O)N2CCN(c3ccc(NC(=O)CC)cc3Cl)CC2)cc1 | 20982 | i | ? | i | i
C[C@H](NC(=O)C[C@@H]1CC[C@@H](NC(=O)C2CCOCC2)[C@@H](CO)O1)c1ccccc1 | nt | nt | nt | i | nt
CC(C(=O)NC1=NCCS1)N1C(=O)c2ccccc2C1=O (stereo unspecified) | 23583 | i | i | nt | i
CCC(=O)N1CC2(CN(Cc3ccncc3)C2)c2c(n(C)c3cc(OC)ccc23)[C@@H]1CO | nt | nt | nt | i | nt
Cc1ccc(C(=O)Nc2ncc(Cc3ccccc3)s2)o1 | 24322 | i | i | nt | i
CNC[C@@H]1Oc2ccc(NC(=O)NC3CCCCC3)cc2C(=O)N([C@H](C)CO)C[C@H]1C | nt | nt | nt | i | nt
CCOc1ccc(C(=O)/C=C/c2cn(CN3CCN(C)CC3)c3ccccc23)cc1 | i | i | i | i | i
CC1(C)C2CC=C(CN3CCOCC3)C1C2 (stereo unspecified) | 22704 | i | i | i | i
O=C(N/N=C/C(Br)=C\c1ccccc1)c1n[nH]c2c1CCC2 | 25111 | i | i | nt | i
Cc1cc(C(=O)NNc2ccc(C)c(C)c2)no1 | i | i | i | 61 | i
Cc1ccc(NNC(=O)c2c(C)noc2C)cc1Cl | i | i | ? | i | ?
Cc1ccc(S(=O)(=O)NCC[C@H]2CC[C@@H](NC(=O)c3cccc(F)c3)[C@@H](CO)O2)cc1 | nt | nt | nt | i | nt
C[C@H]1CN([C@@H](C)CO)C(=O)c2cc(-c3cncnc3)cnc2O[C@@H]1CN(C)C(=O)Cc1ccccn1 | nt | nt | nt | i | nt
COc1ccc(OC)c2c(C)cc(N3CCCN(C)CC3)nc12 | 21960 | i | i | nt | i
COc1ccc(NC(=O)Nc2ccc3c(c2)C(=O)N([C@@H](C)CO)C[C@@H](C)[C@H](CN(C)C(=O)Nc2ccc(OC)cc2)O3)cc1 | nt | nt | nt | i | nt
COc1ccc(NC(=O)C2OC3OC(C)(C)OC3C3OC(C)(C)OC23)cc1 (stereo unspecified) | 23845 | i | i | nt | i
COc1ccc(NC(=O)CSc2nnc(-c3ccccc3C)n2N)cc1 | 22454 | i | i | nt | i
O=C(CSc1nnc(-c2cccc(Cl)c2)o1)Nc1ccc2c(c1)OCCO2 | 22299 | i | ? | i | i
SMILES | Bead autofluor | Anthrax LF prot | BoNT-A LC inh2 | TcdB inh | BoNT-F LC inh
Cc1cc(C(=O)Nc2sc3c(c2C#N)CCCC3)no1 | i | i | i | i | i
Cc1ccc2c(c1)sc1nc(=O)n(-c3ccc(Cl)cc3)c(=O)n12 | 19455 | i | i | nt | i
O=C(N[C@@H]1CC[C@H](CCNS(=O)(=O)c2ccccc2)O[C@@H]1CO)c1cccnc1 | nt | nt | nt | i | nt
CCOC(=O)C1=C(C)NC(C)=C(C(=O)OCC)C1c1cccc(C)n1 | i | i | i | i | i
COc1ccc2c3c([nH]c2c1)[C@@H](CO)N(C(=O)C1CCCCC1)CC31CN(C(=O)NC(C)C)C1 | nt | nt | nt | i | nt
Cc1ccc(=O)n(C(C(=O)NCc2ccco2)C(=O)c2ccc(F)cc2)c1 (stereo unspecified) | 22339 | i | i | nt | i
COc1ccc(-c2nnn(CC(=O)N(Cc3ccco3)C(C(=O)NCC3CCCO3)c3ccco3)n2)cc1 (stereo unspecified) | i | i | i | i | i
COc1ccc(Cl)cc1N(CC(=O)Nc1ccccc1SC)S(C)(=O)=O | 19767 | i | ? | i | i
O=C(C[C@H]1C=C[C@@H](NC(=O)NC2CCCC2)[C@@H](CO)O1)NCc1ccc(F)cc1 | nt | nt | nt | i | nt
O=C(Nc1ccc(C(=O)N2CCCC2)cc1)c1ccccc1F | 16849 | i | i | i | i
COc1cc(/C=C2\SC(=S)N(CCC(=O)N3CCCCC3)C2=O)cc(OC)c1OC | i | i | 30 | i | i
O=C(N1CCOCC1)n1cnc2ccccc21 | i | i | i | nt | i
CCSc1nnc(NC(=O)C2(C)Cc3ccccc3C(=O)O2)s1 (stereo unspecified) | 17590 | i | i | nt | i
CCC(Oc1ccc(C)cc1)C(=O)Nc1ccc2c(c1)n(C)c(=O)n2C (stereo unspecified) | i | i | i | i | ?
O=C(CNS(=O)(=O)c1ccccc1)N/N=C/c1ccc(O)cc1 | i | i | i | 14 | i
CCc1nnc(NC(=O)Cn2nc(-c3ccc(OC)c(OC)c3)ccc2=O)s1 | i | i | i | nt | i
Cc1oc2ccc(O)c(CN3CCOCC3)c2c1C(=O)c1ccc(Cl)cc1 | 23586 | i | i | nt | i
Cc1noc(C)c1NC(=O)Nc1ccc2c(c1)C(=O)N([C@@H](C)CO)C[C@@H](C)[C@@H](CN(C)S(=O)(=O)c1cn(C)cn1)OCCCC[C@@H](C)O2 | nt | nt | nt | i | nt
CC1CCN(C(=O)CN2C(=O)NC3(CCCCCC3)C2=O)CC1 | i | i | i | i | i
NNC(=O)c1oc2nc(-c3ccccc3)cc(-c3ccccc3)c2c1N | 16851 | i | i | i | i
O=C(NC[C@@H]1CC[C@H]2[C@H](CN2Cc2ccc(Oc3ccccc3)cc2)O1)C1CCOCC1 | nt | nt | nt | i | nt
COc1ccccc1OCCNC(=O)c1cc(F)c(F)cc1Cl | i | i | i | i | i
CCCCOc1ccc(/C=C(\C#N)C(=O)NC2CC2)cc1 | i | ? | i | i | 50
CCNC(=O)C[C@H]1CC[C@@H]2[C@@H](COc3ccc(NC(=O)c4ccc5c(c4)OCO5)cc3C(=O)N2C)O1 | nt | nt | nt | 14 | nt
Cn1c(=O)c2c(ncn2Cc2cccc(Cl)c2)n(C)c1=O | i | i | i | nt | i
CC(/C=N/NC(=O)c1n[nH]c2c1CCC2)=C\c1ccccc1 | i | i | i | nt | i
Clc1ccc(CNCCC2=CCCCC2)cc1 | 17461 | i | ? | i | i
CCOc1cc(NC(=S)NCCCN2CCOCC2)c(OCC)cc1NC(=O)C(C)C | i | i | i | nt | i
CC(=O)Nc1ccc(CN2CCN(c3cccc(C(F)(F)F)c3)CC2)cc1 | 17158 | i | i | nt | i
